Bioassay records deposited in PubChem by National Center for Advancing Translational Sciences (NCATS).
This is a sample that favours compounds with a hit; in the whole collection about 5.7% have one here.
HepG2 tox-1 – kills HepG2 cells in TGF-b inhibitor counter-screen; AID 588856; Potency, µM (top dose mostly 46.1 µM), most hits filed as cytotoxic; HepG2 CAGA-GFP viability, ATP luminescence, 18 h; actives 0.76% (n = 410,000)
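HepG2 CAGA-GFP cells (1000/well, DMEM with 1% FBS) received compound, then TGF-beta at 500 pg/mL final, and were incubated 18 hours at 37 degrees C. Viability was read by CellTiter-Glo luminescence. Media-only wells were set as complete cell-killing and DMSO as no toxicity.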
ATXN viability – viability counter-screen for ATXN expression inhibitors. S2 cells (HEK-293 line with an ATXN2-luciferase reporter) viability, CellTiter-Fluor protease fluorescence, 24 h. actives 0.49% (n = 400,000). Potency, µM (series often up to 56.7 µM), usual class: cytotoxic; further: nearly all actives have a fitted effect of over 40% in size
ATXN2 expr inh – reduces ATXN2 reporter expression in HEK-293 cells. actives 0.72% (n = 360,000). Potency, µM (titrated, usually from 57 µM), hits mostly inhibitors. HEK-293 ATXN2-luciferase reporter, luminescence, 24 h; further: nearly all actives have a fitted effect of over 55% in size
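qHTS (up to 57 uM final) was run with 24 h compound exposure of reporter cells at 37 °C. Each well was multiplexed: SteadyGlo luminescence measured ATXN2-luciferase expression after a fluorogenic Gly-Phe-AFC viability readout (25 uM final).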
TGFb inhibitor – blocks TGF-b signaling; AID 588855; actives 1.2% (n = 410,000); HepG2 CAGA-GFP TGF-b/SMAD3 reporter, GFP fluorescence, 18 h; TGF-beta stimulated, 500 pg/mL final; Potency, µM (series often up to 46.1 µM), actives largely listed as inhibitors; further: nearly all actives have a fitted effect of over 65% in size
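GFP signal (ex488/em500-530) from TGF-beta-stimulated HEPG2 CAGA-GFP cells, 500 pg/mL final, 18 h at 37 degrees C in DMEM plus 1% FBS, normalized to unstimulated and DMSO-stimulated controls.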
IL-1B inflam inh – blocks inflammasome-driven IL-1 beta release | THP-1 LPS/ATP IL-1B secretion, AlphaLISA, 16 h; hits give low values | activity change, % at 57.5 µM | actives 4.7% (n = 360,000) | AID 743279; in the data active means activity change below about -50%; inconclusive means mostly about -30% to -49%
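THP-1 cells pretreated 1 hr with compounds (up to 57.5 uM final), then stimulated with LPS (250 ng/mL final) plus ATP (1.25 mM final); secreted IL-1B measured by AlphaLISA after 16 hr, decreased signal indicating inhibition.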
TGFb confirm – TGF-b pathway inhibition, cherry-pick retest; shares compounds with TGFb inhibitor; AID 720534; Potency, µM (top dose mostly 46.1 µM), most hits filed as inhibitors; actives 63% (n = 1,600); HepG2 CAGA-GFP TGF-b reporter, GFP fluorescence, 18 h; cells stimulated with TGF-beta, 500 pg/mL; further: nearly all actives have a fitted effect of over 65% in size
HepG2 tox-2 – toxic to HepG2 cells in TGF-b counterscreen; shares compounds with TGFb inhibitor; HepG2 CAGA-GFP viability, ATP luminescence, 18 h; cells stimulated with TGF-beta, 500 pg/mL; actives 27% (n = 1,600); Potency, µM (highest dose often 46.1 µM), usual class: inhibitors; further: nearly all actives have a fitted effect of over 70% in size
TGFb CCL64 inh – TGF-b inhibition, CCL64 orthogonal assay; shares compounds with TGFb inhibitor; CCL64 CAGA-GFP reporter, TGF-b stimulated, GFP fluorescence, 18 h; Potency, µM (titrated, usually from 46.1 µM), most hits filed as inhibitors; actives 41% (n = 1,600); AID 720536; further: nearly all actives have a fitted effect of over 65% in size
COP TGFb inh – validation of TGF-b inhibitors in HepG2 COP promoter reporter; Potency, µM (series often up to 46.1 µM), hits mostly inhibitors; shares compounds with TGFb inhibitor; actives 3% (n = 1,600); HepG2 COP-GFP TGF-b reporter, GFP fluorescence, 18 h; cells stimulated by added recombinant TGF-beta; further: nearly all actives have a fitted effect of over 70% in size
Numbers stand for hits; - = inactive; ? = inconclusive; . = not tested or not shown; ! = not active in a repeat. Unless noted, the call rests on the fitted dose curve; in most records, active means well fitted curve in the direction sought with a large enough effect; inconclusive means small, poorly fitted or top-dose-only effect, or another doubt; inactive means no such curve, though single readings can be large; an effect the other way counts as inactive or inconclusive.

SMILES | HepG2 tox-1 | ATXN viability | ATXN2 expr inh | TGFb inhibitor | IL-1B inflam inh | TGFb confirm | HepG2 tox-2 | TGFb CCL64 inh | COP TGFb inh
Cc1ccc(CSc2ccc3nnc(CCNS(=O)(=O)c4ccc(C)cc4)n3n2)cc1 | - | . | . | ? | . | . | . | . | .
COc1ccccc1C(=O)Nc1onc2c1CCCC2 | - | - | - | - | . | . | . | . | .
Cc1ccc(OCCCC(=O)Nc2ccc(Cl)c(S(=O)(=O)N3CCOCC3)c2)cc1 | - | - | - | 8.9µM | ? | ? | ? | - | -
O=C(O)c1ccc(/C=C2\COc3ccccc3C2=O)cc1 | - | - | - | 14µM | -105 | 16µM | 16µM | - | -
C[C@]12c3[nH]c4cc(-c5ccco5)ccc4c3CCN1C(=O)[C@@H](CC(=O)NCC13CC4CC(CC(C4)C1)C3)C[C@@H]2C(=O)N1CCOCC1 | - | ? | ? | 10µM | - | 9.2µM | ? | ? | -
Cc1cc(N2CCC(C)CC2)c(F)cc1[N+](=O)[O-] | - | - | - | - | - | . | . | . | .
N#C/C(=C\c1ccc(Sc2nc3ccccc3[nH]2)o1)c1ccccc1 | - | - | ? | 10µM | -73 | 9.2µM | ? | ? | -
CN(Cc1ccc(-n2cccn2)cc1)C(=O)c1cnn2c1NC(c1ccco1)CC2C(F)(F)F (centres undefined) | - | - | - | ? | -54 | . | . | . | .
CC1=C(CO)C(=O)OC([C@@H](C)C2CC[C@H]3C4C[C@H]5O[C@]56[C@@H](O)C=CC(=O)[C@]6(C)C4CC[C@]23C)C1 (some centres undefined) | - | 5.6µM | 3.2µM | 2.8µM | -107 | 0.58µM | 2.3µM | 1.2µM | ?
CN(C(=O)c1ccc(NC(=O)Cc2cccc(NC(=O)C3CCN(C(=O)CCc4ccccc4)CC3)c2)cc1)C1CCCC1 | - | - | - | 12.6µM | - | ? | - | - | -
COc1ccc(/C=C2\COc3ccccc3C2=O)c(OC)c1 | - | - | - | ? | - | . | . | . | .
O=C1c2cccc(OCc3ccc(F)cc3)c2CCN1Cc1ccc(F)cc1 | - | - | ? | 6.3µM | -68 | 23µM | ? | 13µM | -
CC(=O)Nc1ccc(S(=O)(=O)N2CCN(CC(O)COc3ccc4ccccc4c3)CC2)cc1 (centres undefined) | - | ? | ? | ? | -61 | 26µM | - | - | -
O=C(C[N+]12CCCc3cccc(c31)CCC2)c1ccc2ccccc2c1 | - | . | . | - | . | . | . | . | .
Cn1c(=O)cc(OCCCC(=O)NCc2ccccn2)c2ccccc21 | - | - | - | - | - | . | . | . | .
COc1ccccc1N1CCN(C(=O)CCn2cnc3onc(-c4ccc(F)cc4)c3c2=O)CC1 | - | - | - | ? | . | . | . | . | .
O=[N+]([O-])c1ccc(S(=O)(=O)c2cccc(C(F)(F)F)c2)nc1 | 13µM | 16µM | ? | 6.3µM | -102 | 3.7µM | 7.3µM | 2.6µM | 16µM
O=C(NC1CCCC1)c1ccc(CSc2nc3cccnc3n2Cc2ccccc2F)cc1 | - | ? | ? | ? | . | . | . | . | .
CCCn1nc2cc(C(=O)NCCc3cccs3)ccc2c1OCC | - | - | - | ? | - | - | - | - | -
COC(=O)c1ccc(Cn2c(C)c(C(=O)NCc3ccc(Cl)c(Cl)c3)sc2=O)o1 | - | - | ? | 13µM | - | 23µM | - | - | -
Fc1cccc(F)c1/C=N/NC(=S)Nc1cccnc1 | - | ? | - | - | - | . | . | . | .
O=C(N/N=C/c1ccccc1O)c1cccc2ccccc12 | - | - | . | 8.9µM | - | ? | ? | ? | -
Cc1nc(Sc2nnnn2C)c2c3c(sc2n1)CCC3 | - | - | - | ? | -57 | . | . | . | .
CSc1nccc(-c2cc(Cl)c3c(c2)CC(CNC(=O)c2nonc2C)O3)n1 (centres undefined) | . | - | . | . | . | . | . | . | .
CCn1c(=O)c(C(=O)Nc2nc3ccccc3[nH]2)c(O)c2ccccc21 | - | - | - | 2µM | - | - | ? | ? | -
SMILES | HepG2 tox-1 | ATXN viability | ATXN2 expr inh | TGFb inhibitor | IL-1B inflam inh | TGFb confirm | HepG2 tox-2 | TGFb CCL64 inh | COP TGFb inh
Cc1nnc(SC(=O)N2c3ccccc3Sc3ccccc32)s1 | - | . | 25µM | 7.1µM | -101 | 12µM | 15µM | 3.3µM | ?
O=C(CSC1=NNC(c2ccccn2)S1)Nc1ccc(C(F)(F)F)cc1 (centres undefined) | - | - | ? | ? | - | - | - | ? | -
Cc1ccc(C(C)C)c(OCCCN(C)Cc2ccccc2)c1 | - | - | - | ? | - | . | . | . | .
COC(=O)c1ccc(CSc2c(C(C)C)cnc3c2c(=O)n(C)c(=O)n3C)cc1 | - | . | . | - | . | . | . | . | .
C[C@]12c3[nH]c4ccc(Cl)cc4c3CCN1C(=O)[C@@H](CC(=O)NCc1cccc(C(F)(F)F)c1)C[C@@H]2C(=O)N1CCOCC1 | - | . | ? | 10µM | -56 | 16µM | - | 15µM | -
COc1ccc(Nc2ncnc3c2cnn3-c2ccc(C)cc2)cc1Cl | - | - | - | - | . | . | . | . | .
Clc1nc(Cl)nc(N(c2ccccc2)c2ccccc2)n1 | - | - | - | ? | - | ? | ? | ? | -
COc1ccc(/C=C\c2onc(C)c2S(=O)(=O)N2CCC(C(=O)Nc3ccc(C)cc3C)CC2)cc1 | - | . | . | - | . | . | . | . | .
COc1cccc(CNC(=O)C2CCCN(S(=O)(=O)c3ccc4c(ccn4C)c3)C2)c1OC (centres undefined) | - | - | - | - | . | . | . | . | .
COc1ccc(CNC(=O)C2CCN(S(=O)(=O)c3cccc(-c4noc(C)n4)c3)CC2)cc1 | - | - | - | - | . | . | . | . | .
O=C(NC1CCCC(C(F)(F)F)C1)c1ccc([N+](=O)[O-])o1 (centres undefined) | 16µM | - | - | 10µM | -98 | 7.3µM | 23µM | ? | ?
O=C(Nc1nc2cc3c(cc2s1)OCCO3)c1ccc([N+](=O)[O-])o1 | - | - | - | ? | -86.2 | 0.82µM | 4.11µM | ? | -
COc1ccc(NC(=O)CNC(c2ccccc2)c2ccccc2)cc1Cl | - | - | - | 11µM | - | ? | - | ? | -
